Screening results as filed in PubChem.
HCMV antiviral – qHTS Assay for inhibitors of the human cytomegalovirus (HCMV); HFF cells, HCMV-luciferase reporter, 72 h; stronger effect = lower value; activity change, negative = inhibition, % at 57.5 µM; 4.5% of 410,000 active; in the data active means activity change below about -60%; inconclusive means no clear call, values can overlap the other calls; inactive means above about -39%; further: on the % scale 0 is the no-effect control and ±100 the full control effect
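Steps: HFFs plated, 16 h 37C; compounds added; HCMV-luciferase added to MOI 1 PFU/cell; 72 h 37C; OneGlo reagent, 5 min room temperature; luminescence read, normalized to controls.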
Pf growth 96h – Primary qHTS for delayed death inhibitors of the malarial parasite plastid, 96 hour incubation. P. falciparum luciferase reporter growth, 96 h. Potency, µM (series often up to 28.7 µM), without a hit: top-dose activity change, negative = inhibition, actives largely listed as inhibitors. 6.9% of 320,000 active. AID 504834, 2011; further: potency means the concentration at half of the fitted maximal effect; on the % scale 0 is the no-effect control and ±100 the full control effect
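Compounds incubated with erythrocytes infected by luciferase-expressing P. falciparum (2% hematocrit, 0.05% parasitemia final) for 96 hours, 37 C in 5% CO2. Growth inhibition scored as decreased luciferase luminescence.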
Pf growth 48h – Primary qHTS for delayed death inhibitors of the malarial parasite plastid, 48 hour incubation. Potency, µM (doses to about 28.7 µM), for the others: top-dose activity change, negative = inhibition, most hits filed as inhibitors. 5.9% of 310,000 active. P. falciparum luciferase growth in erythrocytes, 48 h; further: potency means the concentration at half of the fitted maximal effect; on the % scale 0 is the no-effect control and ±100 the full control effect
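Luciferase-expressing P. falciparum in infected erythrocytes (2% hematocrit, 0.1% parasitemia final) in RPMI 1640/0.5% Albumax were exposed to compound for 48 hours at 37 C, 5% CO2; growth read as luminescence.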
Shiga toxin inh – A qHTS for Small Molecule Inhibitors of Shiga Toxin. AID 2315, 2010. 9.2% of 290,000 active. Vero cells, Shiga toxin protein synthesis inhibition reporter. inhibition, % at 38.7 µM; in the data active means inhibition mostly above about 28%, no sharp cut-off; inactive means mostly below about 43%; further: 0% is about no effect
Cycloheximide cs – Cycloheximide Counterscreen for Small Molecule Inhibitors of Shiga Toxin; AID 2314, 2010; 12% of 300,000 active; max response, %; cell reporter, cycloheximide protein synthesis inhibition counterscreen; in the data active means max response mostly above about 13%, no sharp cut-off; inactive means mostly below about 14%; further: read at 38.3 µM for the half of the compounds with a filed dose; 0% is about no effect
Starred values were filed as active, the others as inactive; i = inactive; ? = inconclusive; . = no result given; + = active, no number; [ ] = dose if it differs, or a comment. An excerpt weighted towards active compounds, which were near 20% of everything screened. Unless noted, the call rests on the fitted dose curve; in most records, active means well fitted inhibition curve with a large enough effect; inconclusive means small, poorly fitted or top-dose-only effect, or another doubt; inactive means no such curve, though single readings can be large or run the other way.

SMILES | HCMV antiviral | Pf growth 96h | Pf growth 48h | Shiga toxin inh | Cycloheximide cs
CN(CC(=O)Nc1ccc(Cl)cc1)c1ccc(S(=O)(=O)N2CCCCC2)cc1[N+](=O)[O-] | -68* | 2.9µM* | ? | -13 | -4
CC(C)C(NS(=O)(=O)c1cccc(C(F)(F)F)c1)C(=O)N1CCc2ccccc2C1 (stereo not given) | -20 | ? | ? | -6 | -2
Nc1nonc1-c1nc2ccccc2n1CC(=O)N/N=C\c1ccc(-c2ccc(Cl)cc2)o1 | -24 | 38% | 35% | -12 | -3
CCc1ccc(C(C(=O)NC2CCCC2)N(CCOC)C(=O)CCC(=O)Nc2cc(C)on2)cc1 (stereo not given) | -5 | 4% | -2% | 3 | -4
CCOC(=O)C1(C)CCCN(C(=O)c2cc(OC)c(OC)c(OC)c2)C1 (stereo not given) | -17 | . | . | . | .
Clc1ccc(C2=NN(c3ccccc3)C(c3ccco3)C2)cc1 (stereo not given) | -3 | ? | -24% | 75* | 44*
COc1ccc(NS(=O)(=O)c2ccc(N3CCCC3)c(NC(=S)Nc3ccc(SC(F)F)cc3)c2)cc1 | -28 | 13µM* | ? | -4 | 8
O=C(NCCCN1CCOCC1)c1cc2ccccc2oc1=O | 9 | ? | 14% | 25 | 7
CCN(CC)CCNC(=O)CCN1N=C(c2ccccc2)CCC1=O | -33 | ? | 23% | 27 | 9
O=C(COc1cccnc1[N+](=O)[O-])c1ccc(Cl)s1 | -25 | -5% | -31% | 29 | 18*
CCC(C(=O)NC1CCCC1)N(C(=O)Cn1nnc(-c2cccs2)n1)c1cnc2ccccc2c1 (stereo not given) | -14 | -2% | 12µM* | 6 | -2
Cc1cccc(Nc2nc(N)nc(CSc3nccc(C)n3)n2)c1 | 33 | ? | -9% | 49 | 6
Cn1c(=O)c2c(nc(NCc3ccco3)n2C/C=C/c2ccccc2)n(C)c1=O | -96* | 9.3µM* | 8.3µM* | 5 | -3
CCC(C)NC(=O)CSC1=Nc2ccccc2C2=NC(CC(=O)NCc3ccccc3)C(=O)N12 (stereo not given) | 11 | -1% | 9.3µM* | -1 | -2
CCCCCOc1ccc(CSC(=N)N)cc1[N+](=O)[O-] | 1 | 0.47µM* | ? | 1 | 11
CCN(CC)C(=O)CSc1nc2cc3c(cc2c(=O)n1CCCCCC(=O)NCCc1ccc(OC)c(OC)c1)OCO3 | -83* | . | . | . | .
Cc1ccc(N(CC(=O)Nc2cc(Cl)ccc2Oc2ccccc2)S(C)(=O)=O)cc1C | -9 | 8.3µM* | . | -21 | -3
CCC(=O)NC(c1ccco1)c1cc(Cl)c2cccnc2c1O (stereo not given) | -97* | 12% | ? | -22 | -2
CCOC(=O)Nc1ccc2c(C)cc(=O)oc2c1 | 164 | ? | 160% | 60* | 30*
C/C(=N/N=C(\C)c1ccccc1O)c1ccccc1O | 104 | 19% | 159% | 38* | 24*
CSc1ncccc1C(=O)OCC(=O)NC1CCC(C)CC1 (stereo not given) | 38 | -11% | 4% | . | .
CCOC(=O)C1CCN(c2ccc(C(N)=O)cc2[N+](=O)[O-])CC1 | 28 | -11% | 8% | -14 | 1
COc1ccc(C2=Nc3ccccc3NC(=O)C2N(CCCn2ccnc2)C(=O)c2cccc(S(C)(=O)=O)c2)cc1 (stereo not given) | -5 | . | . | . | .
COc1cc(OC)cc(-c2c(-c3cccs3)c3cc(-c4ccc5[nH]ccc5c4)ccc3n2C)c1 | -9 | 2.3µM* | 6.6µM* | . | .
N#Cc1ccc2c(c1)C[C@]1(c3ccsc3)OC3=C(C(=O)OC4(CCCCC4)C3)C2O1 | . | ? | ? | i | 9
SMILES | HCMV antiviral | Pf growth 96h | Pf growth 48h | Shiga toxin inh | Cycloheximide cs
O=c1c2c3c(sc2ncn1-n1cccc1)CCCCC3 | -2 | ? | ? | 56* | 36*
[O-]/[N+](=C/c1ccco1)c1ccccc1 | 0 | ? | 15% | 40 | 23*
Nc1nc(CSc2n[nH]c(-c3ccccc3)n2)nc(Nc2ccccc2)n1 | -30 | ? | -1% | -10 | -1
O=C(NCc1cccnc1)O[C@H]1CC[C@@]23CCCN2C(=O)CCC[C@H]3[C@H]1Cc1ccccc1 | -5 | . | . | . | .
CC(=O)c1cccc(Oc2cc(NN3CCCCC3)c([N+](=O)[O-])cc2[N+](=O)[O-])c1 | -37 | 12µM* | -9% | -8 | 1
CC1CCN(C(=O)C2CCCN(c3ncnc4c3nc3n4CCCCC3)C2)CC1 (stereo not given) | -27 | 9.3µM* | -22% | -6 | -2
